Assay results: PubChem BioAssay (Tox21)
Several values for one entry are separate records, joined by “and”; a condition that tells them apart may be missing. Equal values may be shown once. Records with an inconclusive call do not appear. Activity calls are given as the source filed them. Unless noted, calls follow the shape of the dose curve; as a rule, active = well fitted curve in the direction sought with a large enough effect in the repeat runs; inconclusive = weak or mixed curves; inactive = no such curve, though single readings can be large; an effect the other way counts as inactive or inconclusive.

What was measured:
[1] = qHTS assay to identify small molecule agonists of the peroxisome proliferator-activated receptor delta (PPARd) signaling pathway - cell viability counter screen (AID 743211); also: nearly all actives have a fitted effect of over 55% in size; also: potency is read from the fitted curve at half-maximal effect
Outline: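 qHTS cell viability: PPARd-bla HEK293H; 17 h cpd, 37C; CellTiter-Glo, luminescence at 30 min RT.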

[2] = qHTS assay to identify small molecule agonists of the farnesoid-X-receptor (FXR) signaling pathway - cell viability counter screen (AID 743218); also: nearly all actives have a fitted effect of over 45% in size; also: potency is read from the fitted curve at half-maximal effect
Outline: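 Parallel cytotoxicity test: compound-treated (16 h, 37 C) HEK 293T FXR-bla reporter cells were lysed with CellTiter-Glo and luminescence recorded.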

[3] = qHTS assay to identify small molecule antagonists of the farnesoid-X-receptor (FXR) signaling pathway - cell viability counter screen (AID 743221; active = well fitted cell-killing curve with a large enough effect in the repeat runs, not every such curve was filed as active; also: nearly all actives have a fitted effect of over 50% in size; also: potency is read from the fitted curve at half-maximal effect)
Outline: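 After a 5 h settling period, FXR-bla HEK 293T cells receive compound and chenodeoxycholic acid (50 uM final) and incubate 16 h at 37 C; CellTiter-Glo luminescence, read after 30 min at room temperature, reports cell viability.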

[4] = qHTS assay to identify small molecule agonists of the vitamin D receptor (VDR) signaling pathway - cell viability counter screen (AID 743224); also: nearly all actives have a fitted effect of over 50% in size; also: potency is read from the fitted curve at half-maximal effect
Outline: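 Plated VDR-bla cells (4 h, 37C) received compound, incubated 16 h, then LiveBLAzer substrate 2 h RT; CellTiter-Glo added afterwards, luminescence read at 30 min.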

[5] = qHTS assay to identify small molecule agonists of the NFkB signaling pathway - cell viability counter screen (AID 1159515; calls by dose curve; also: nearly all actives have a fitted effect of over 55% in size; also: potency is read from the fitted curve at half-maximal effect)
Outline: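 Using the same wells as the NFkB reporter read, ME-180 NFkB-bla cells given compounds for 5 hr were assessed for viability via CellTiter-Glo, with luminescence taken after a 30 min room-temperature incubation.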

[6] = qHTS assay to identify small molecule antagonists of the retinoid-related orphan receptor gamma (ROR-gamma) signaling pathway - cell viability counter screen (AID 1159520); also: nearly all actives have a fitted effect of over 50% in size; also: potency is read from the fitted curve at half-maximal effect
Outline: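 Cytotoxicity was read from cellular ATP (CellTiter-Glo luminescence) after 16 hr at 37 C with 1 uM doxycycline induction. The inducer was added 2 hr after compound transfer to Tet-on ROR gamma CHO cells.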

[7] = target: Nuclear receptor ROR-gamma (Homo sapiens) (UniProt P51449); test: qHTS assay to identify small molecule antagonists of the retinoid-related orphan receptor gamma (ROR-gamma) signaling pathway (AID 1159521; also: nearly all actives have a fitted effect of over 50% in size; also: potency is read from the fitted curve at half-maximal effect)
Outline: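 Decreased RORE-driven luciferase luminescence indicates antagonism. Tet-on RORγ CHO cells received compound, then 1 uM final doxycycline 2 h later; signal read after 16 h incubation.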

[8] = qHTS assay to identify small molecule antagonists of the peroxisome proliferator-activated receptor delta (PPARd) signaling pathway - cell viability counter screen (AID 743213); also: nearly all actives have a fitted effect of over 50% in size; also: potency is read from the fitted curve at half-maximal effect
Outline: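 Cytotoxicity counter screen: CellTiter-Glo luminescence read 30 min after addition, in the same wells as the reporter assay. There, PPARd UAS-bla HEK293H cells (3000/well) were treated 17 h at 37 C with compound and 300 nM L165041.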

[9] = qHTS assay to identify small molecule antagonists of the vitamin D receptor (VDR) signaling pathway - cell viability counter screen (AID 743225); also: nearly all actives have a fitted effect of over 50% in size; also: potency is read from the fitted curve at half-maximal effect
Outline: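 Parallel cytotoxicity test: VDR-UAS-bla HEK 293T, 3 nM (final) 1-alpha,25-dihydroxyvitamin D3 with test compound, 16 h, 37C. Endpoint is CellTiter-Glo luminescence in the same wells.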

[10] = qHTS assay to identify small molecule agonists of the AP-1 signaling pathway - cell viability counter screen (AID 1159525; calls by dose curve; also: nearly all actives have a fitted effect of over 55% in size; also: potency is read from the fitted curve at half-maximal effect)
Outline: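 Luminescent ATP readout (Cell Titer Glo, 30 min RT), normalised to DMSO and tetra n-octyl ammonium bromide controls. Cells were ME-180 AP-1-bla in 0.5% dialyzed FBS Opti-MEM, with a 5 h, 37 °C compound exposure.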

[11] = target: Peroxisome proliferator-activated receptor delta (Homo sapiens) (UniProt Q03181); test: qHTS assay to identify small molecule agonists of the peroxisome proliferator-activated receptor delta (PPARd) signaling pathway (AID 743212; calls by dose curve)
Outline: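 HEK293H PPARd-bla cells; 5 h preincubation 37 C/5% CO2; compound (DMSO) 37 C; LiveBLAzer B/G FRET substrate 2 h RT; fluorescence intensity.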

[12] = target: Peroxisome proliferator-activated receptor delta (Homo sapiens) (UniProt Q03181); test: qHTS assay to identify small molecule antagonists of the peroxisome proliferator-activated receptor delta (PPARd) signaling pathway (AID 743215; active = well fitted inhibition curve with a large enough effect in the signal ratio in the repeat runs, not every such curve was filed as active; the % refers to the signal ratio;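 also: cells stimulated with agonist L165041 at 300 nM final during compound exposure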; also: potency is read from the fitted curve at half-maximal effect)
Outline: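 HEK293H UAS-bla, PPARd; agonist L165041 300 nM final with cpd in DMSO; 37 C 17 h; FRET substrate, RT 2 h; fluorescence intensity.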

[13] = target: Retinoic acid receptor RXR-alpha (Homo sapiens) (UniProt P19793); test: qHTS assay to identify small molecule agonists of the RXR signaling pathway (AID 1159527; calls by dose curve; also: nearly all actives have a fitted effect of over 35% in size)
Outline: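 16 hr incubation of compound-treated RXR-alpha-UAS-bla HEK 293T cells (2% charcoal-stripped FBS, 37 C) preceded a 2 hr room-temperature LiveBLAzer FRET substrate step and blue/green fluorescence measurement.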

[14] = target: Bile acid receptor (Homo sapiens) (UniProt Q96RI1); test: qHTS assay to identify small molecule agonists of the farnesoid-X-receptor (FXR) signaling pathway (AID 743220; active = well fitted activation curve with a large enough effect in the signal ratio in the repeat runs, not every such curve was filed as active; the % refers to the signal ratio)
Outline: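 Beta-lactamase reporter under UAS control in GeneBLAzer FXR HEK 293T cells (5000/well) measured with LiveBLAzer FRET substrate after 2 h at room temperature. Compound exposure lasted 16 h at 37C.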

[15] = qHTS assay to identify small molecule agonists of the AP-1 signaling pathway (AID 1159526; calls by dose curve)
[16] = target: Bile acid receptor (Homo sapiens) (UniProt Q96RI1); test: qHTS assay to identify small molecule antagonists of the farnesoid-X-receptor (FXR) signaling pathway (AID 743217; active = well fitted inhibition curve with a large enough effect in the signal ratio in the repeat runs, not every such curve was filed as active; the % refers to the signal ratio; also: potency is read from the fitted curve at half-maximal effect)
Outline: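 GeneBLAzer FXR-UAS-bla HEK 293T, CDCA-stimulated (50 uM final). Compound treatment 16 h, 37 °C. Detection: beta-lactamase cleavage of B/G FRET substrate, fluorescence.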

[17] = target: Vitamin D3 receptor (Homo sapiens) (UniProt P11473); test: qHTS assay to identify small molecule antagonists of the vitamin D receptor (VDR) signaling pathway (AID 743223; active = well fitted inhibition curve with a large enough effect in the signal ratio in the repeat runs, not every such curve was filed as active; the % refers to the signal ratio; also: potency is read from the fitted curve at half-maximal effect)
Outline: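 Reporter line VDR-bla; stimulus 1alpha,25-(OH)2 vitamin D3, 3 nM final; compound co-addition, 16 h 37C/5% CO2; LiveBLAzer B/G substrate 2 h RT; fluorescence intensity.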

[18] = target: Vitamin D3 receptor (Homo sapiens) (UniProt P11473); test: qHTS assay to identify small molecule agonists of the vitamin D receptor (VDR) signaling pathway (AID 743222; calls by dose curve)
Outline: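 In VDR-bla cells, compound-induced beta-lactamase expression is quantified by FRET substrate fluorescence. Treatment lasts 16 h at 37C; substrate develops 2 h at room temperature.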

Measured: Potency

Sequence of Retinoic acid receptor RXR-alpha (Homo sapiens) (P19793 whole entry, looked up): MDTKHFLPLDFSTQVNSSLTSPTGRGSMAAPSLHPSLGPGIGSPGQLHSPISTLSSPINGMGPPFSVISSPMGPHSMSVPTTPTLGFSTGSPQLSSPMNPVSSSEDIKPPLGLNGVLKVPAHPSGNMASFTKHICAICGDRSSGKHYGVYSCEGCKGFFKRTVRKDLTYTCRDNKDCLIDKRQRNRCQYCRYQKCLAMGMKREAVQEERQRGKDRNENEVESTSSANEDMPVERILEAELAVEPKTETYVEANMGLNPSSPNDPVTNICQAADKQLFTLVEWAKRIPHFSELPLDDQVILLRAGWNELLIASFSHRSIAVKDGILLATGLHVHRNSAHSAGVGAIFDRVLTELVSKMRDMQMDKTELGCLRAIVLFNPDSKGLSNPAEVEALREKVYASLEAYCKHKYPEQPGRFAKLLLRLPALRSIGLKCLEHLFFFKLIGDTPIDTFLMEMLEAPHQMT
Sequence of Peroxisome proliferator-activated receptor delta (Homo sapiens) (Q03181 whole entry, looked up): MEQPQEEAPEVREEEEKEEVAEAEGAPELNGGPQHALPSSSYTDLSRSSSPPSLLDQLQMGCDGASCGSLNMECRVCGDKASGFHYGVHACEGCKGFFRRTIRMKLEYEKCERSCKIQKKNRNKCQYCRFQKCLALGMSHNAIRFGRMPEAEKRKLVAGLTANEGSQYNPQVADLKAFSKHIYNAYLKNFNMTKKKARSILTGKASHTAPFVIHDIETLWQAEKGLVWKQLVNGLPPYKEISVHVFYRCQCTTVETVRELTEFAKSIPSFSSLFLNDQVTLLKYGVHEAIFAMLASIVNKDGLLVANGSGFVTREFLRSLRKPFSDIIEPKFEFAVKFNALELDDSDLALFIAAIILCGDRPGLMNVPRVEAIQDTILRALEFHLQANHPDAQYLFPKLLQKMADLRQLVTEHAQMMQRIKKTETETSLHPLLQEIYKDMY
Sequence of Vitamin D3 receptor (Homo sapiens) (P11473 whole entry, looked up): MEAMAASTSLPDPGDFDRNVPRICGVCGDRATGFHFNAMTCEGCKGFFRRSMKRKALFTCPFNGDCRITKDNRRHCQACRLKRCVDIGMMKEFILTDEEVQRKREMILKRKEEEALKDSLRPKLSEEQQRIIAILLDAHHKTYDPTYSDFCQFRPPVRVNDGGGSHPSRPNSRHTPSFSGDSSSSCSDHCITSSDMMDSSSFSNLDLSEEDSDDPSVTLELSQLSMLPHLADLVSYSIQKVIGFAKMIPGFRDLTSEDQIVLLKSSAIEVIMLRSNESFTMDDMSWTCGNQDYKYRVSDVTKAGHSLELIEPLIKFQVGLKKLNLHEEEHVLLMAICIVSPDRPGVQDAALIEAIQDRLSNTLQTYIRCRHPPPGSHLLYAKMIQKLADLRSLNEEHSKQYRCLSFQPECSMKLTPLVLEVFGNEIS
Sequence of Bile acid receptor (Homo sapiens) (Q96RI1 whole entry, looked up): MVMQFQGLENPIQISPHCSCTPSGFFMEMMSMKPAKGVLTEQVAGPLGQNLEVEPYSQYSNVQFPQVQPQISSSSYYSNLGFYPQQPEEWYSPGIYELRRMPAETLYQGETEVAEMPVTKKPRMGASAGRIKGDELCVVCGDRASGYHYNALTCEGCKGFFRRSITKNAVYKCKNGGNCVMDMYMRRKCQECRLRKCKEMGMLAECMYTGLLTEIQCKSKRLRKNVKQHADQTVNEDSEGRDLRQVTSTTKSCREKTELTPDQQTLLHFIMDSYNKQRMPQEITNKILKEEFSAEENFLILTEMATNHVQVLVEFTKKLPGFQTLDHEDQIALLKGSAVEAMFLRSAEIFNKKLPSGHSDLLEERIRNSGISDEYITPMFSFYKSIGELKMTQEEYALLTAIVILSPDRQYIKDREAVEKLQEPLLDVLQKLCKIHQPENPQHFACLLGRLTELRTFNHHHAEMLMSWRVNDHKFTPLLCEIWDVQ

[CH3][Hg][Cl]
active: [1] 12.3 µM | [2] 13.8 µM | [3] 38.8 µM | [4] 38.8 µM | [5] 10.9 µM | [6] 4.31 µM | [7] 3.05 µM

CC[C@H](C)[C@H]1O[C@]2(C=C[C@@H]1C)C[C@@H]1C[C@@H](C/C=C(\C)[C@@H](O[C@H]3C[C@H](OC)[C@@H](O[C@H]4C[C@H](OC)[C@@H](O)[C@H](C)O4)[C@H](C)O3)[C@@H](C)/C=C/C=C3\CO[C@@H]4[C@H](O)C(C)=C[C@@H](C(=O)O1)[C@]34O)O2
active: [1] 11.5 µM | [8] 9.15 µM | [2] 12.9 µM | [3] 12.9 µM | [4] 7.27 µM | [9] 11.5 µM | [5] 28.9 µM | [6] 25.6 µM | [10] 23 µM

CCOP(=S)(OCC)OC(Cl)C(Cl)(Cl)Cl (configuration not stated)
inactive: [11] | [12] | [2] | [3] | [4] | [9] | [5] | [7] | [10] | [13]

Oc1ccc(C(=C(Cl)Cl)c2ccc(O)cc2)cc1
active: [12] 19.5 µM | [4] 48.9 µM
inactive: [14] | [3] | [5] | [6] | [10] | [15]

CC(C)CC(C)Nc1ccc(Nc2ccccc2)cc1 (configuration not stated)
active: [1] 38.3 µM | [8] 38.3 µM | [4] 38.3 µM | [9] 48.2 µM | [5] 54 µM | [6] 67.4 µM | [7] 47.7 µM

C[C@]12CC[C@@H]3c4ccc(OC(=O)N(CCCl)CCCl)cc4CC[C@H]3[C@@H]1CC[C@@H]2O
active: [16] 21.1 µM
inactive: [1] | [11] | [14] | [4] | [9] | [5] | [6] | [10] | [13]

COc1ccc(OC)c(CC(C)N)c1 (configuration not stated)
inactive: [1] | [11] | [8] | [12] | [2] | [3] | [17] | [4] | [9] | [5] | [6] | [10] | [15] | [13]

N#CSCSC#N
inactive: [2] | [14]
active: [1] 50.1 µM and 43.2 µM | [8] 44.6 µM and 48.5 µM | [4] 15.8 µM and 17.2 µM | [9] 50.1 µM and 34.3 µM | [5] 25.1 µM | [6] 15.7 µM and 4.28 µM | [10] 25.1 µM and 21.7 µM

C[C@@H]1O[C@@H](O[C@H]2C[C@@H](O)[C@]3(CO)[C@H]4[C@H](O)C[C@]5(C)[C@@H](C6=CC(=O)OC6)CC[C@]5(O)[C@@H]4CC[C@]3(O)C2)[C@H](O)[C@H](O)[C@H]1O
active: [1] 46.5 nM and 188 nM | [8] 16.5 nM and 133 nM | [4] 16.5 nM and 75 nM | [9] 16.5 nM and 107 nM | [5] 0.0261 µM
inactive: [6] | [10] | [15]

C=CC(=O)OCCCCOC(=O)C=C
active: [1] 49 µM | [8] 43.6 µM | [2] 54.9 µM | [6] 19.3 µM
inactive: [9] | [5]

Oc1c(Br)c(Br)c(Br)c(Br)c1Br
inactive: [14] | [5] | [6]
active: [7] 24.5 µM

CC(C)OC(=O)C(O)(c1ccc(Cl)cc1)c1ccc(Cl)cc1
active: [5] 49 µM | [6] 68.6 µM | [7] 54.5 µM
inactive: [1] | [11] | [8] | [12] | [16] | [2] | [14] | [3]

CC(C)C1CCC(Cc2ccc(Cl)cc2)C1(O)Cn1cncn1 (configuration not stated)
active: [1] 54.4 µM | [9] 48.5 µM | [5] 54.4 µM | [6] 60.5 µM | [10] 48.5 µM
inactive: [14]

S=C=Nc1cccc2ccccc12
active: [1] 24.3 µM | [4] 54.4 µM | [5] 21.7 µM | [10] 24.3 µM
inactive: [14] | [17] | [9] | [6]

COP(=O)(OC)SCn1c(=O)oc2cc(Cl)cnc21
inactive: [1] | [11] | [8] | [3] | [5] | [6] | [10]

COc1cc(C=O)cc2c1[C@H](COC(N)=O)[C@]1(OC(C)=O)ON2C[C@H]2[C@@H]1N2C(C)=O
inactive: [11] | [8] | [18] | [4] | [9] | [5] | [6] | [10] | [15]

CC1CCC(C(C)C)C(OC(=O)c2ccccc2N)C1 (configuration not stated)
inactive: [14]
active: [1] 24.2 µM | [2] 60.8 µM | [4] 34.2 µM | [9] 38.4 µM | [5] 34.2 µM | [6] 53.7 µM | [10] 38.4 µM

C[C@@H]1CC[C@@]2(OC1)O[C@H]1[C@@H](O)[C@H]3[C@@H]4CC[C@H]5C[C@@H](O[C@@H]6O[C@H](CO)[C@H](O[C@@H]7O[C@H](CO)[C@@H](O)[C@H](O[C@@H]8OC[C@@H](O)[C@H](O)[C@H]8O)[C@H]7O[C@@H]7O[C@H](CO)[C@@H](O)[C@H](O[C@@H]8O[C@H](CO)[C@@H](O)[C@H](O)[C@H]8O)[C@H]7O)[C@H](O)[C@H]6O)[C@H](O)C[C@]5(C)[C@H]4CC[C@]3(C)[C@H]1[C@@H]2C
active: [1] 5.83 µM | [8] 4.63 µM | [2] 26.1 µM | [3] 23.2 µM | [17] 32.8 µM | [4] 8.24 µM | [9] 5.2 µM | [5] 9.25 µM | [6] 10.3 µM | [10] 11.6 µM

CCN(CC)c1c([N+](=O)[O-])cc(C(F)(F)F)c(N)c1[N+](=O)[O-]
active: [7] 27.3 µM
inactive: [1] | [11] | [8] | [12] | [3] | [17] | [4] | [9] | [5] | [6]
